G9a inh – qHTS Assay for Inhibitors of Histone Lysine Methyltransferase G9a; Potency, µM (series often up to 102 µM), for inactives: at the highest dose activity, negative = inhibition, usual class: inhibitors; hit rate 8.8% among 350,000; AID 504332, 2011; Histone-lysine N-methyltransferase EHMT2 (Homo sapiens), Q96KQ7; G9a H3K9 monomethylation, AlphaScreen, 2 h; further: on the % scale 0 is the no-effect control and ±100 the full control effect; nearly all actives have a fitted effect of over 75% in size
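G9a (20 nM) was preincubated 15 min with compound, then reacted 2 h at room temperature with 500 nM biotin-H3K9 peptide and 20 µM SAM. Monomethyl-H3K9 detected by AlphaScreen using anti-H3K9me1 antibody.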
BAZ2B block – qHTS Assay for Inhibitors of BAZ2B. Bromodomain adjacent to zinc finger domain protein 2B (Homo sapiens), Q9UIF8. AlphaScreen BAZ2B-H3K14Ac peptide displacement. Potency, µM (titrated, usually from 114 µM), for the others: at the top dose activity change, negative = inhibition, hits mostly inhibitors. hit rate 4.4% among 360,000. AID 504333, 2011; further: on the % scale 0 is the no-effect control and ±100 the full control effect; nearly all actives have a fitted effect of over 60% in size
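AlphaScreen displacement of biotin-H3(5-23)K14Ac peptide (50 nM final) from BAZ2B (50 nM final) in PBS pH 7.4, 0.01% Tween-20; complex preformed 30 min RT, then compounds (top 110 uM) 30 min RT, beads 20 min dark.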
HP1b chromo inh – HTS for Inhibitors of HP1-beta Chromodomain Interactions with Methylated Histone Tails. AlphaScreen HP1-beta / biotin-H3K9me3 peptide binding. Potency, µM (top dose mostly 114 µM), without a hit: at the highest dose activity change, negative = inhibition, hits mostly inhibitors. Chromobox protein homolog 1 (Homo sapiens), P83916. AID 540317, 2011. hit rate 0.56% among 390,000; further: nearly all actives have a fitted effect of over 70% in size
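AlphaScreen: HP1-beta (50 nM) preformed 30 min with biotin-H3(1-18)K9me3 peptide (50 nM) in PBS pH 7.4, 0.01% Tween-20. Compound added for 30 min at RT, then streptavidin donor/nickel chelate acceptor beads (10 ug/mL) for 30 min.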
JMJD2A Tudor inh – qHTS Assay for Inhibitors of JMJD2A-Tudor Domain; Potency, µM (highest dose often 114 µM), without a hit: at the highest dose activity change, negative = inhibition, most hits filed as inhibitors; AlphaScreen JMJD2A-Tudor / H3K4me3 peptide binding; hit rate 4.4% among 390,000; further: on the % scale 0 is the no-effect control and ±100 the full control effect; nearly all actives have a fitted effect of over 50% in size
PLK1 PBD inh – qHTS for Inhibitors of PLK1-PDB (polo-like kinase 1 - polo-box domain): Primary Screen. Plk1 PBD binding of FITC phosphopeptide, fluorescence polarization. Potency, µM, inactives show max response, negative = inhibition, hits mostly inhibitors. hit rate 2.8% among 360,000. AID 720504, 2013; further: series mostly up to about 57 µM; on the % scale 0 is the no-effect control and ±100 the full control effect; nearly all actives have a fitted effect of over 65% in size
VDR inh – Inhibitors of the vitamin D receptor (VDR): qHTS. Vitamin D3 receptor (Homo sapiens), P11473. VDR-SRC2-3 peptide fluorescence polarization, 2 h. Potency, µM, without a hit: max response, negative = inhibition, usual class: inhibitors. hit rate 0.93% among 400,000. AID 504847, 2011; further: on the % scale 0 is the no-effect control and ±100 the full control effect
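FP read-out; VDR + SRC2-3 coactivator peptide; 23 nl compound by pintool; 2 h RT incubation; reagents held at 4 deg C, protected from light.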
The depositor's hits bear a star; ? = inconclusive; / = not tested or not shown; [ ] = remark or other dose. Most compounds without a hit are left out; they make up all but 11% or so of the library. The call rests on the fitted dose curve; in most records, active means well fitted curve in the direction sought with a large enough effect; inconclusive means small, poorly fitted or top-dose-only effect, or another doubt; inactive means no such curve, though single readings can be large; an effect the other way counts as inactive or inconclusive. Potency means the concentration at half of the fitted maximal effect.

SMILES	G9a inh	BAZ2B block	HP1b chromo inh	JMJD2A Tudor inh	PLK1 PBD inh	VDR inh
CC(C)CCn1c(SCc2ccc(Cl)cc2)nc2c1c(=O)[nH]c(=O)n2C	14.1µM*	-25.7%	-32.4%	-20.8%	26.7µM*	?
C=CC#CC1(O)CC(C)[N+](C)(C)CC1C (stereo not drawn)	28.2µM*	-8.1%	?	22.4µM*	21.2µM*	-23.9%
Cc1nc(-c2ccc(S(=O)(=O)NCc3ccc(F)cc3)cc2)co1	-4.2%[59 µM]	-1.2%	13.4%[57 µM]	-13.9%	/	1.6%
COc1ccccc1-c1csc(C(O)(c2ccccc2)C(F)(F)F)n1 (stereo not drawn)	/	/	/	/	-8.9%	/
C=C1CCN([C@@H](CC(C)C)C(=O)NCCC(C)C)S(=O)(=O)c2ccccc21	/	/	63.4%	-5.7%	-13.7%	-12.9%
CN(CC(=O)Nc1ccc2c(c1)OCCO2)Cc1nc2ccccc2c(=O)[nH]1	?	-2.2%	41.7%	-12.4%	0.4%	-3.1%
Cc1oc(-c2cccc(Cl)c2)nc1CN1CCC(C(=O)NCc2cccnc2)CC1	20.5%[59 µM]	-10.7%	9.9%	10.3%	-3.1%	-1.9%
C#CCOCCOCCOCCNc1nc(N2CCN(C(=O)[C@H](C(C)C)n3cc(CCO)nn3)CC2)nc(N2CCN(C(=O)[C@H](Cc3ccc(O)cc3)n3cc(CCO)nn3)CC2)n1	/	/	35.0%	-17.6%	-0.7%	-17.7%
CC(C)c1ccc(N(CC(=O)NC2CCCC2)C(=O)CCC(=O)Nc2ccccn2)cc1	17.7%	2.5%	7.9%	50.1µM*	23.8µM*	-29.9%
COCC1=C2c3ccccc3[C@H](C[N+](=O)[O-])C(C(=O)OC)(C(=O)OC)C[C@@H]2n2c(=O)n(-c3ccccc3)c(=O)n2C1	/	/	/	/	/	-0.4%
O=C(N1CCCCC1)N1CCN(S(=O)(=O)c2ccccc2)CC1	-8.5%	-15.6%	16.3%	-23.2%	-11.6%	27.3%
COc1cccc(C(c2nnnn2C(C)(C)C)N2CCN(C/C=C/c3ccccc3)CC2)c1OC (stereo not drawn)	/	/	/	/	1.5%	/
COc1ccc(/C(O)=C2\C(=O)C(=O)N(c3cc(C)on3)C2c2cccc(OC)c2OC)cc1C (stereo not drawn)	50.1µM*	?	40.4%	-3.8%	-4.0%	-4.9%
Cc1cccc(NC(=S)NNC(=O)c2ccccc2OC(F)F)c1	?	11.7%	7.6%	-22.9%	-17.7%	-3.7%
Cc1cc(N2CCN(Cc3cn(C)nc3-c3cccc(Cl)c3)CC2)cc(C)n1	/	44.7µM*	-0.3%	-15.1%	-8.4%	5.1%
CCOC(=O)c1c(C)sc(-c2c(-c3cc(C)ccc3C)[nH]c3c2c(=O)[nH]c(=O)n3C)c1O	?	50.1µM*	9.6%	-27.2%	/	10.8%
c1nc(N2CCOCC2)c2cc(-c3ccoc3)ccc2n1	3.5%[0.501 µM]	/	/	/	/	?
COc1cccc(-n2c(=O)c3cc(OC)c(OC)cc3n(CC(=O)Nc3cc(C)[nH]n3)c2=O)c1	?	50.1µM*	33.6%	-18.1%	-13.8%	8.3%
COc1ccc(OC)c(NC(=O)CSc2nnc(CNC(=O)c3ccco3)o2)c1	-47.6%[59 µM]	-7.6%	-19.2%	-9.2%[11.4 µM]	29.9µM*	3.6%
O=C(CSc1ncccn1)Nc1ccc2c(c1)OCO2	/	/	5.1%[57 µM]	-17.9%	1.3%	10.7%
COc1ccc(Br)cc1CN1CCCCCC1	31.6µM*	?	-24.4%	22.4µM*	-12.4%	-13.8%
Cc1csc(C(=O)NN)c1N(C)C	-23.5%	-15.2%	36.6%	-13.4%	1.1%	-11.1%
CCN(CC)C(=O)Oc1c(Cl)cc(Cl)c2cccnc12	/	0.7%	44.4%	-5.6%	0.0%	30.7%
O=S(=O)(c1ccccc1)N1CCC[C@@]2(CCN(Cc3nccs3)C2)C1	-2.2%[12.7 µM]	/	/	/	/	-1.6%
Cc1ccn2c(Nc3ccccc3)c(-c3c[nH]c4ccccc34)nc2c1	8.91µM*	10µM*	?	22.4µM*	/	-20.0%

Screening data: PubChem, National Center for Advancing Translational Sciences (NCATS)
